# Results from PubChem BioAssay (NCATS).
# Records with an inconclusive call do not appear. Calls of active or inactive are those of the source. Calls follow the shape of the dose curve; as a rule, active = well fitted inhibition curve with a large enough effect; inconclusive = small, poorly fitted or top-dose-only effect; inactive = flat fitted curve, though single readings scatter.
# Molecular target: Calcium and integrin-binding protein 1 (Homo sapiens) (UniProt Q99828)
# Experiment: Primary qHTS for Identification of Calcium Integrin Binding Protein 1 (CIB1) Competitor (AID 1508620);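 also: GST tagged CIB1 binding a fluorescein labelled alphaIIb integrin peptide tracer; top concentration of the series differs between compounds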
# Details: CIB1-GST / FITC-alphaIIb peptide fluorescence polarization; series mostly up to 114 µM; activity change, negative = inhibition: at the top concentration
# Procedure, shortened: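 Fluorescence polarization competition: CIB1-GST (1 uM final) preincubated with compound 15 min at room temperature, then FITC-labeled alphaIIb peptide (100 nM final) added for another 15 min. Polarization read at Ex 480/Em 540.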
# % is scaled to controls: 0 for no effect and ±100 for the full control effect.
# Sequence of Calcium and integrin-binding protein 1 (Homo sapiens) (Q99828 whole entry, looked up): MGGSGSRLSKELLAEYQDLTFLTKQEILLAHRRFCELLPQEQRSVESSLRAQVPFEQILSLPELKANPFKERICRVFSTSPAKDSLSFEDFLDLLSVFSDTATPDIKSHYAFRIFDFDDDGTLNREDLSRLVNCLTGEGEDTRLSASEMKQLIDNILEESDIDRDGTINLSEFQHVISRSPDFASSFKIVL
row,SMILES,"activity change, negative = inhibition"
1,Cn1c2cc(Br)sc2c2cnn(Cc3ccc(F)cc3)c(=O)c21,6.01% (inactive)
2,Cc1cnc(-c2ccccc2C(F)F)nc1NCC1CN(c2cnccn2)C1,0.273% (inactive)
3,Cc1ccc(NS(=O)(=O)c2cc3c(cc2Cl)NC(=O)CO3)cc1Cl,2.62% (inactive)
4,FC(F)(F)c1ccccc1-c1nc(NCc2ccc(-c3ccc(Cl)cc3)cc2)c2ccccc2n1,4.41% (inactive)
5,Nc1ccc(S(=O)(=O)Nc2cccc3cccnc23)cc1,-1.9% (inactive)
6,CC(=O)Nc1sc2c(c1-c1nc(-c3ccccc3)cs1)CCN(C(C)C)C2,6.35% (inactive)
7,Cc1cc(NC(=O)Nc2nnc(-c3ccncc3)s2)ccc1F,-2.03% (inactive)
8,Cc1ccc2nc3sc(C(=O)N4CCN(C5CCN(C)CC5)CC4)cc3cc2c1,-0.0408% (inactive)
9,Cc1cccc(CNc2ccnc(-c3cc(C(F)(F)F)cc(C(F)(F)F)c3)n2)c1,3.85% (inactive)
10,Cc1ccc(OCCn2c(CCNC(=O)c3ccc(C)cc3)nc3ccccc32)cc1,15.1% (inactive)
11,CC(C)(C)OC(=O)N1CCN(c2ccc(NCc3cnc(-c4ccc(C#N)cc4)o3)cc2)CC1,-0.444% (inactive)
12,CS(=O)(=O)c1ccc(C(=O)OCC(=O)N2CCC(c3ccccc3)CC2)cc1[N+](=O)[O-],-13.5% (inactive)
13,O=C1c2ccccc2C(=O)N1c1ccc(Cl)cc1,7.5% (inactive)
14,Cn1nnnc1Sc1ncnc2scc(-c3ccc(N)cc3)c12,1.53% (inactive)
15,O=C1CCc2cc(S(=O)(=O)Nc3ccc(-c4ccccc4)cc3)ccc2N1,6.15% (inactive)
16,N#Cc1nc(Nc2ccc(F)cc2)nc(NC2CCCC2)n1,-1.93% (inactive)
17,Nc1nc(NCc2ccc(-c3ccnc(C(F)(F)F)c3)cc2)c2ccccc2n1,26.1% (inactive)
18,CC(=O)Nc1oc(-c2cccc3ccccc23)nc1C#N,-3.59% (inactive)
19,O=C(O)c1ccc2c(c1)C(=O)N([C@H](Cc1ccc3ccccc3c1)C(=O)O)C2=O,-10.7% (inactive)
20,COc1ccc(OC)c(C2=Nn3c(nnc3-c3cccc(OC)c3OC)SC2)c1,-2.66% (inactive)

row,SMILES,"activity change, negative = inhibition"
1,Cc1ccnc(NC(=S)N2CCc3cccc(C(F)(F)F)c3C2)c1,-5.19% (inactive)
2,O=C(O)c1ccc2c(c1)C(=O)N([C@H](Cc1cccc3ccccc13)C(=O)O)C2=O,0.912% (inactive)
3,Cc1cc(N[S+](=O)([O-])c2cc3c(cc2F)NC(=O)CC3)ccc1Br,-4.7% (inactive)
4,O=S1(=O)N=C(Oc2ccc(-c3ccccc3)cc2)c2ccccc21,-1.84% (inactive)
5,O=C(Nc1ccc2c(c1)OCO2)Nc1nnc(-c2ccncc2)s1,-0.369% (inactive)
6,O=S(=O)(c1cccc(Cl)c1)N1CCN(S(=O)(=O)c2ccc3c(c2)OCCO3)CC1,2.38% (inactive)
7,N=c1c2c(ncn1-c1ccccc1)Oc1ccc3ccccc3c1C2c1ccc2c(c1)OCO2 (centres undefined),4.97% (inactive)
8,O=S(=O)(Nc1ccccc1F)c1ccc(O)c2ncccc12,-6.54% (inactive)
9,COc1cc(OC)cc(C2=Nn3c(nnc3-c3ccccc3OC)SC2)c1,4.58% (inactive)
10,FC(F)(F)c1ccccc1-c1nc(NCc2ccc(-c3ccc(Cl)c(Cl)c3)cc2)c2ccccc2n1,2.96% (inactive)
11,CC(C)Nc1nc(C#N)nc(Nc2ccccc2)n1,-1.99% (inactive)
12,Cc1cc2c(s1)c1cnn(Cc3c(F)ccc(C)c3F)c(=O)c1n2C,0.24% (inactive)
13,O=C1CCc2cc(S(=O)(=O)Nc3ccccc3-c3ccccc3)ccc2N1,1.77% (inactive)
14,C/C=C\C1=CCCC1Nc1ncnc2ccc(-c3c(C)noc3C)cc12 (centres undefined),-2.11% (inactive)
15,NC(=O)c1cccc(C[C@H](C(=O)O)N2C(=O)c3ccc(C(=O)O)cc3C2=O)c1,-0.299% (inactive)
16,COc1ccc(C2Nc3ccccc3C(=O)N2Cc2ccco2)cc1COc1ccccc1C (centres undefined),-4.54% (inactive)
17,COc1ccc(CN2C(=O)c3ccccc3NC2c2ccc(OC)c(COc3c(C)cc(NC(C)=O)cc3C)c2)cc1 (centres undefined),2.21% (inactive)
18,Cc1ccc(OCCn2c(CCN(C)C(=O)C3CCCCC3)nc3ccccc32)cc1,-9.81% (inactive)
19,Cc1cccc(Nc2nc(C#N)nc(NC3CCCC3)n2)c1,-2.57% (inactive)
